High-throughput results deposited in PubChem by National Center for Advancing Translational Sciences (NCATS).
Hits are enriched below; roughly 13% of the tested compounds scored in any of these assays.
HCV inhibitor: blocks hepatitis C virus; hit rate 3.4% among 340,000; Potency, µM (series often up to 41.8 µM), usual class: inhibitors; Huh7.5.1 HCVcc-Cre infection, luciferase reporter, 44 h; active = well fitted inhibition curve with a large enough effect; inconclusive = small, poorly fitted or top-dose-only effect, or another doubt; inactive = no such curve, though single readings can be large or run the other way
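Luciferase read-out (15 sec integration) after a 15 min room-temperature substrate step quantifies HCVcc-Cre infection. Cells, 1,000 per well, had compound added 4 h post-plating, then virus at ~0.5 moi, and were cultured 44 h.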
Marburg entry inh: blocks Marburg virus binding to or entry into cells; Marburg virus pseudotyped entry inhibition, cell reporter; Potency, µM (titrated, usually from 37.8 µM), most hits filed as inhibitors; hit rate 1.8% among 300,000; AID 540276; calls by dose curve; tested in HEK293 cells
Cycloheximide cs: counter-screen for Shiga toxin inhibitors: cycloheximide protein synthesis inhibition. max response, %. hit rate 12% among 300,000. cell reporter, cycloheximide protein synthesis inhibition counterscreen. AID 2314; in the data active = max response mostly above about 13%, no sharp cut-off; inactive = mostly below about 14%; note: read at 38.3 µM for the half of the compounds with a filed dose
FMDV inh: blocks foot and mouth disease virus; FMDV antiviral cell-based qHTS; Potency, µM (titrated, usually from 57.9 µM), hits mostly inhibitors; hit rate 1.2% among 410,000; AID 1159524; calls by dose curve; tested in HEK293T cells; note: read-out not given here; nearly all actives have a fitted effect of over 45% in size
LASV entry inh: Lassa virus entry inhibition; Lassa virus pseudotype entry inhibition, cell reporter; Potency, µM (top dose mostly 37.9 µM), usual class: inhibitors; hit rate 1.2% among 300,000; AID 540256; calls by dose curve; tested in HEK293 cells; note: nearly all actives have a fitted effect of over 50% in size
Shiga toxin inh: Shiga toxin inhibition | Vero cells, Shiga toxin protein synthesis inhibition reporter | inhibition, % at 38.7 µM | hit rate 9.2% among 290,000; in the data active = inhibition mostly above about 28%, no sharp cut-off; inactive = mostly below about 43%
A number is an active result; i = inactive; ? = inconclusive; nt = no result given; + = active, no number; ! = not confirmed by another sample.

SMILES	HCV inhibitor	Marburg entry inh	Cycloheximide cs	FMDV inh	LASV entry inh	Shiga toxin inh
Cc1cc(C(=O)CN2C(=O)C(=O)N(Cc3ccco3)C2=O)c(C)n1CCc1ccccc1	?	?	nt	i	?	nt
Cc1sc2nc(CN3CCCC3)nc(N3CCN(S(=O)(=O)c4cccs4)CC3)c2c1C	i	15µM!	i	i	i	i
Cc1nc2ccccn2c1-c1csc(Nc2cccc(O)c2)n1	0.891µM	?	i	?	?	i
O=C(Cn1cnc2ccccc2c1=O)Nc1ccc2c(c1)OCO2	i	?	56	i	i	+
COc1ccc(-c2nnc(NC(=O)C(C)C)s2)c(OC)c1	i	nt	21	i	nt	i
CC(=O)Nc1sc(NC(=O)c2ccc(Cl)cc2)nc1-c1cccs1	?	?	i	i	i	i
CN1C(=O)/C(=C\N2CCc3ccccc32)C(=O)NC1=S	i	i	13	i	i	i
O=C(NNC(=S)Nc1ccc(OC(F)F)cc1)c1cc2c(s1)CCCC2	i	?	14	i	i	i
CCn1c(=N)n(CC(=O)c2ccc(OC)cc2)c2ccccc21	i	10µM	i	i	?	i
O=C(CCN1C(=O)c2cccc3cccc(c23)C1=O)Nc1ccccc1	?	nt	i	i	nt	i
COc1ccc2c(CC(=O)Nc3nccs3)coc2c1	i	?	31	i	i	77
CSCCNC(=O)c1ccc2nc(C3CCCCC3)oc2c1	i	?	20.1	i	i	85.5
CCCCNC(=O)c1cc2cc(OC)ccc2[nH]1	i	nt	14	i	nt	i
CCOC(=O)[C@@H]1[C@H]2COc3cc(OC)ccc3[C@@H]2N2C(=O)N(c3ccc(F)cc3)C(=O)[C@]12C	i	nt	i	i	nt	i
CSc1nnc(NC(=O)C23CC4CC(CC(C4)C2)C3)s1	i	nt	36	i	nt	i
CSc1ccccc1OCc1cc(C(=O)N2CCNC(=O)C2)no1	nt	i	i	i	i	i
Nc1ccn(CC(=O)NCCCc2ccccc2)c(=O)n1	i	nt	nt	i	nt	nt
CC(=O)NCCc1nc2cc(NC(=O)Nc3ccccc3)ccc2n1C	i	nt	i	i	nt	i
Cc1nn(-c2ccc(F)cc2)c(Cl)c1/C=C(\CCC(=O)O)c1nc2ccccc2s1	i	?	i	i	i	i
Cc1nnc2sc(SCC(=O)Nc3nccs3)nn2c1=O	i	?	i	i	i	i
Cn1cccc1/C=N/NC(=O)c1ccncc1	i	i	i	i	i	i
COc1ccc(C(=O)NCC(C)(C)N2CCOCC2)cc1S(=O)(=O)NCc1ccc(Cl)cc1	?	nt	nt	i	nt	nt
COc1ccc(/C=N/NC(=O)c2nc(-c3ccccc3)cc(-c3ccccc3)n2)cc1O	?	17.8µM	28.7	i	?	i
c1ccc(OCCN2CCOCC2)cc1	i	nt	i	i	nt	i
O=C(Cc1ccccc1)NNC(=S)Nc1ccc(Cl)cc1	i	i	i	i	i	i
SMILES	HCV inhibitor	Marburg entry inh	Cycloheximide cs	FMDV inh	LASV entry inh	Shiga toxin inh
Clc1ccc(-c2nc3ccc(Cl)cn3c2Cc2cccc(Cl)c2)cc1	nt	nt	nt	i	nt	nt
COC(=O)c1ccccc1NC(=O)c1ccccc1N(C)S(=O)(=O)c1ccccc1	i	i	i	i	?	i
COc1ccc(-c2cc(C3CCN(c4cc(Cl)nc(N)n4)CC3)[nH]n2)cc1	?	9.2µM	i	22µM	?	i
CCCCn1c(N)c(N(CC)C(=O)CSc2nnnn2-c2cc(C)ccc2C)c(=O)[nH]c1=O	i	nt	i	i	nt	i
CCC(=O)Nc1ccc(NC(=O)CSc2nnc(-c3ccc(O)cc3)n2CC2CCCO2)cc1 (centres undefined)	i	i	i	i	?	i
CC(=O)c1ccc(Oc2ccc(C(=O)c3ccc(C)c(C)c3)cc2[N+](=O)[O-])cc1	i	?	i	i	1.46µM	i
CC(=O)c1ccc(NC(=O)Nc2ccc3c(c2)nc(C)n3C)cc1	i	?	34.1	i	i	80.9
CC(=O)Nc1nc(-c2ccc3c(c2)CCN3S(C)(=O)=O)cs1	i	i	18	i	i	67
CC(C)[C@H](NC(=O)N1CCn2c1nc1ccccc12)C(=O)NCc1ccco1	i	nt	i	i	nt	i
O=C(CCc1nnc2ccc(NCc3ccc(F)cc3)nn12)NC1CCCC1	i	i	i	i	i	i
Cc1ccc(NC(=O)CN(C)C(=O)COC(=O)CNS(=O)(=O)c2ccc(Br)cc2Cl)cc1	i	i	i	i	i	i
CCN(CC)S(=O)(=O)c1ccc2oc(C(=O)NCC3COc4ccccc4O3)c(C)c2c1 (centres undefined)	10µM	?	i	?	23.1µM	i
Cc1ccc(CNC(=O)C(=O)NCC2OCCN2S(=O)(=O)c2ccc(C)cc2)cc1 (centres undefined)	nt	i	i	i	?	i
CC(=O)Nc1cc2c(=O)n(Cc3ccccc3)c(C)nc2cc1N1CCOCC1	i	i	17.3	i	i	i
O=C(Cc1ccccc1)Nc1ccc(NC(=O)c2cccs2)c(Cl)c1	?	?	i	i	i	i
CCC(C)c1ccc(NC(=S)Nc2ccc(OC)cc2C)cc1 (centres undefined)	?	?	30	i	i	62
COc1ccc(C(C(=O)NC(C)(C)C)N(CCc2ccc(OC)c(OC)c2)C(=O)CCC(=O)Nc2cc(C)on2)cc1 (centres undefined)	i	?	i	i	i	i
CCOC(=O)c1ccc(-n2[nH]c(-c3ccccc3)cc2=O)cc1	14µM	i	i	?	?	i
CC1CCN(C(=O)Nc2ccc3nsnc3c2)CC1	i	i	20	nt	i	107
O=C(Nc1cccc(C(F)(F)F)c1)c1c(O)c2ccccc2[nH]c1=O	i	nt	i	i	nt	i
CCN(C(=O)CSc1nnc(Cc2cccc3ccccc23)n1N)C1CCS(=O)(=O)C1 (centres undefined)	i	i	i	i	i	i
CC/C(=N\NC(=S)Nc1cccc(C)c1)c1ccccc1	i	i	i	i	?	i
O=c1cc(-c2ccc(Cl)cc2)oc(=O)[nH]1	i	nt	i	i	nt	i
Cc1nn(Cc2ccccc2Cl)c(C)c1C(=O)NC1=NCCS1	i	i	i	i	i	i
COc1ccc(OCC(=O)N/N=C2\CCCc3ccccc32)cc1	i	i	i	i	i	i
SMILES	HCV inhibitor	Marburg entry inh	Cycloheximide cs	FMDV inh	LASV entry inh	Shiga toxin inh
OCCN1CCN(C(=S)NC2CCCC2)CC1	i	i	i	i	i	i
Clc1ccccc1CONc1ncnc2nonc12	i	i	30.6	i	i	+
O=c1c2ccccc2nc2ccc(N3CCOCC3)nn12	i	?	28.5	i	i	51.8
COc1ccccc1NC(=O)c1ccc2c(c1)N(CC#N)C(=O)C(C)(C)O2	?	?	i	i	nt	i
O=C(Nc1ccncc1)c1ccc2c(c1)S(=O)(=O)c1ccccc1C2=O	?	nt	i	?	nt	i
O=C(O)c1cn(-c2ccccc2)nc1-c1ccncc1	i	i	i	i	i	i
CCc1ccc(C(=O)COC(=O)c2cncc(Br)c2)cc1	i	i	39.9	i	i	i
O=C(COc1cccc(Br)c1)N/N=C1\CCCc2ccccc21	?	i	i	i	i	i
COc1ccc(N2CCN(C(=O)CNS(=O)(=O)c3ccc(C)cc3)CC2)cc1	i	?	i	i	?	i
O=C(c1cc(-c2ccco2)on1)N1CCc2ccccc2C1	i	i	i	i	i	i
O=C1NN=C(c2ccccc2)CC1c1c[nH]c2ccccc12 (centres undefined)	i	nt	24.5	i	nt	i
O=C1c2ccccc2CN1CCSC(=S)N1CCSCC1	nt	nt	48	nt	nt	157
CCOC(=O)N1CCN(C(=O)c2ccc(N3C(=O)c4ccccc4C3=O)cc2)CC1	i	?	i	i	i	i
